Experimental findings from PubChem BioAssay AID624418 (National Center for Advancing Translational Sciences (NCATS), 2012) are described below.

The campaign covered roughly 410,000 compounds. About 530 (0.13%) were called active. Roughly 5% stayed inconclusive and do not appear here. Calls follow the shape of the dose curve; as a rule, active = well fitted inhibition curve with a large enough effect; inconclusive = small, poorly fitted or top-dose-only effect, or another doubt; inactive = no such curve, though single readings can be large or run the other way. What follows is part of a selection rich in actives, with near analogues and random picks from the rest. Where a call stands in place of a potency, no number is given.
Potency is read from the fitted curve at half-maximal effect.

A short description of the assay: qHTS of GLP-1 Receptor Inverse Agonists: Cytotox Screen.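 Also: loss of luciferase light is scored as toxicity.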 Conditions: HEK293 cAMP-luciferase reporter cells, luminescence, 24 h; series mostly up to 38.3 µM. The essentials: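 MLSMR compounds, 24 hr on cells at 37 deg C/5% CO2; luminescence after luciferase reagent (12 min RT). Inhibition counted as the undesired cytotoxic outcome.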
For orientation: qHTS replaces the single test concentration by a dilution series.
Turning to `CC(CNC(=O)c1nnc(Cc2cccc(F)c2)o1)c1ccccc1` (configuration not stated), the Potency result was “inactive”.

On to `CCOC(=O)N1CCc2c(sc3c2c(=O)n(-c2ccc(CC)cc2)c(=O)n3C)C1`, for which the Potency entry was “inactive”.

Regarding `Cc1ccc(C(=O)Nc2ccccc2F)cc1S(=O)(=O)N1CCOCC1`, the Potency entry was “inactive”.

As to `Cc1ccc(S(=O)(=O)NCc2nc3nc(C)cc(C)n3n2)cc1`, the Potency result was “inactive”.

On to `CCCCn1cc(S(=O)(=O)c2ccc(OCC)cc2)c(=O)c2cc(OC)c(OC)cc21`, for which the Potency result was “inactive”.

As for `CC1CC2=C(CC1/C=N/NC(N)=S)C(C)(C)CCC2` (configuration not stated), the Potency was 2240 nM (active).

With `COc1ccccc1Nc1c2c(nc3ccc(NC(=O)/C=C/c4cc(OC)c(OC)c(OC)c4)cc13)CCCC2`, the Potency was 4470 nM (active).

Consider `COc1cccc(NC(=O)CSc2cc(=O)n(C)c3ccc(Cl)cc23)c1`, for which the Potency entry was “inactive”.

Regarding `Cc1ccc(Nc2nnc(-c3ccc(C)c(S(=O)(=O)N4CCCCC4)c3)c3ccccc23)cc1`, the Potency entry is “inactive”.

For `CCOc1ccc(NC(=O)Cn2c(=O)n(CCCC(=O)NCc3ccc4c(c3)OCO4)c(=O)c3ccccc32)cc1`, the Potency entry is “inactive”.

Regarding `CCOC(=O)c1cc(-c2ccc(OC)c(S(=O)(=O)Nc3ccc(OC)cc3OC)c2)on1`, the Potency result is “inactive”.

As for `CCC1CCCCN1S(=O)(=O)c1ccc(NC(=O)c2cc(=O)c3ccccc3o2)cc1` (configuration not stated), the Potency result was “inactive”.

On to `C/C(=N\NC(=O)c1ccc(CSc2nc(C)cc(C)n2)cc1)C1CCCCC1`, for which the Potency entry is “inactive”.

With `CCc1cccc(NC(=O)c2cc(-c3ccccc3)n[nH]2)c1`, the Potency result is “inactive”.

As to `COc1ccc(CCNCc2c(C(=O)O)c(C)n(Cc3cccc(C)c3)c2C)cc1OC`, the Potency result is “inactive”.

Consider `S=C(NCCc1ccccc1)NCc1ccccc1Cl`, for which the Potency entry was “inactive”.

For `CCCN(CCC)CCCNC(=O)Cn1ncc2c3ccccc3n(Cc3ccccc3)c2c1=O`, the Potency result was “inactive”.

Consider `Cc1ccc(Nc2c(-c3ccc(Cl)cc3)nc3sccn23)c(C)c1`, for which the Potency result is “inactive”.

With `CCCCN(CC(=O)Nc1cccc(S(=O)(=O)N2CCCC2)c1)Cc1nc2ccccc2c(=O)[nH]1`, the Potency result was “inactive”.

For `COc1ccc(-c2cc(-c3nc(-c4cc(OC)c(OC)c(OC)c4)no3)[nH]n2)c(OC)c1`, the Potency result was “inactive”.

Consider `Cc1ccc(-n2cnc3cc(C(=O)NCCC4=CCCCC4)ccc32)cc1Cl`, for which the Potency entry was “inactive”.

As to `CCN(CCCNC(=O)c1c(C)oc2ncn(CC(C)C)c(=O)c12)Cc1ccccc1`, the Potency entry was “inactive”.

For the compound `COC(=O)c1cnn(-c2ccc(C(=O)Nc3ccc(OC(F)(F)F)cc3)cc2)c1N`, the Potency entry is “inactive”.

In the case of `CC(C)Oc1c(Br)cc(Br)cc1/C=N/NC(N)=S`, the Potency was 2510 nM (active).

With `CN(Cc1ccccc1)C(=O)c1cn(C)c2ccc(S(=O)(=O)N(C)C3CCCCC3)cc2c1=O`, the Potency result was “inactive”.

As to `CC(C)(C)OC(=O)N1CCC(c2c(C(=O)N3CCN(c4cccc(Cl)c4)CC3)cnn2-c2cccc(Cl)c2)CC1`, the Potency entry was “inactive”.

Turning to `O=C1c2ccccc2C(=O)C1C(=O)C1CC1`, the Potency result was “inactive”.
